{"source": "PubChem BioAssay (EPA / NIEHS)", "note": "Calls of active or inactive are those of the source. How the source made its calls: active means hit-call score of the fitted dose curve at least 0.9, where 1 is the maximum; inactive means score below 0.9."}
{"target": "Heat shock factor protein 1 (Homo sapiens) (UniProt Q00613)", "sequence (Q00613 whole entry, looked up)": "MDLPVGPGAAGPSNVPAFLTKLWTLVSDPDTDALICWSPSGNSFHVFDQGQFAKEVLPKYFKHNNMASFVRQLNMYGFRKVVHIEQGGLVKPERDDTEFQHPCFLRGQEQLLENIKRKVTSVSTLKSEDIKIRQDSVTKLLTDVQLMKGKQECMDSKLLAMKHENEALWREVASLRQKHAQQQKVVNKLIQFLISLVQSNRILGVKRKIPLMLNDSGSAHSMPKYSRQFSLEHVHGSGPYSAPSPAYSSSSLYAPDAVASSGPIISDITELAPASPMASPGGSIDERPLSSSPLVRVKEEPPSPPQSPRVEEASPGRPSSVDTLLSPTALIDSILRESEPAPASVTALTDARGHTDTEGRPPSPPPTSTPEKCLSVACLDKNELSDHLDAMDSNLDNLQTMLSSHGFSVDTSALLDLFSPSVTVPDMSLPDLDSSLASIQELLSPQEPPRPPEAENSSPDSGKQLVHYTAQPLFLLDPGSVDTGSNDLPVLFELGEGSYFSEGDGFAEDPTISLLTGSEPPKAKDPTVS", "test": "ATG_HSE_CIS: Attagene CIS-FACTORIAL HepG2 Assay for human Heat Shock Transcription Factor 1 (HSE) (AID 2282953)", "conditions": "HepG2 HSE cis-reporter, Attagene RNA transcription; actives raise or lower the signal", "method": "ATG_CIS is a cell-based, multiplexed-readout assay that uses HepG2, a human liver cell line, with measurements taken at 24 hours after chemical dosing in a 24-well plate.ATG_HSE_CIS is one of 52 assay component(s) measured or calculated from the ATG_CIS assay. It is designed to make measurements of mRNA induction, a form of inducible reporter, as detected with fluorescence intensity signals by Reverse transcription polymerase chain reaction (RT-PCR) and Capillary electrophoresis technology.Data from the assay component ATG_HSE_CIS was analyzed into 1 assay endpoint. This assay endpoint, ATG_HSE_CIS, was analyzed with bidirectional fitting relative to DMSO as the negative control and baseline of activity. Using a type of inducible reporter, measures of mRNA for gain or loss-of-signal activity can be used to understand the reporter gene at the transcription factor-level as they relate to the gene HSF1. Furthermore, this assay endpoint can be referred to as a primary readout, because this assay has produced multiple assay endpoints where this one serves a reporter gene function. To generalize the intended target to other relatable targets, this assay endpoint is annotated to the dna binding intended target family, where the subfamily is heat shock protein.\nHuman liver HepG2 cells are transiently transfected with multiple reporter transcription units (MRTUs) in 6-well plates using FuGene 6 reagent (Roche; 3 ml FuGene/1 mg DNA). The MRTU constructs are regulated by a cis-regulating element (promoter). […] A major difference between the CIS and TRANS system is that in CIS activities of endogenous TFs are measured, whereas the TRANS assay evaluates changes in activities of exogenous, chimeric NR-Gal4 proteins. […] At the end of 24 hour incubation, total RNA was isolated using TriZol reagent (Invitrogen). The isolated RNA is then reverse-transcribed using oligo(dT) primer and Mo-MLV reverse transcriptase (Invitrogen) with DNAse I (Ambion) treatment for 30 min. The one-tenth of the produced cDNA was amplified by PCR using Taq DNA polymerase (Invitrogen) and two reporter sequence-specific primers. The PCR products were fluorescently labeled by primer extension with 6-arboxyfluorescein (6-FAM) 5'-labeled reporter sequence-specific primer (2 min at 95 C, 20 s at 68 C and 10 min at 72 C) and these products were digested with 5U of HpaI (New England Biolabs) for 2h at 37 C. The fragments were purified using Qiaquick PCR columns (Qiagen), analyzed on an ABI 3130xL genetic analyzer (Applied Biosystems) with peak positions identified by using a set of X-rhodamine (ROX)-labeled MapMarker1000 molecular weight standards (BioVentures). The raw capillary electrophoresis data was processed using Attagraph software (Attagene)."}
{"compound": "CCCC[P+](CCCC)(CCCC)CCCC", "outcome": "inactive"}
{"compound": "CC1(C)O[C@@H]2[C@@H](CO[C@@]3(COS(N)(=O)=O)OC(C)(C)O[C@@H]23)O1", "outcome": "inactive"}
{"compound": "c1ccc2[nH]cnc2c1", "outcome": "inactive"}
{"compound": "O=c1[nH]c(=O)c2cn[nH]c2[nH]1", "outcome": "inactive"}
{"compound": "CCCCCCOC(=O)CCC", "outcome": "inactive"}
{"compound": "CCOc1ccccc1O", "outcome": "inactive"}
{"compound": "C=CC(C)(O)CCC=C(C)C", "note": "(stereo not given)", "outcome": "inactive"}
{"compound": "Cc1ccc(C)o1", "outcome": "inactive"}
{"compound": "CCC(=O)OCCOc1ccccc1", "outcome": "inactive"}
{"compound": "C=C1CC[C@H](O)C/C1=C/C=C1\\CCC[C@]2(C)[C@@H]([C@H](C)/C=C/[C@H](C)C(C)C)CC[C@@H]12", "outcome": "inactive"}
{"compound": "CS(=O)(=O)c1ccc(C2=C(c3ccccc3)C(=O)OC2)cc1", "outcome": "inactive"}
{"compound": "N#Cc1ccc(CC(=O)c2cccc(C(F)(F)F)c2)cc1", "AC50": "150 µM (active)"}
{"compound": "C[C@H](CCC(=O)NCC(=O)O)[C@H]1CC[C@H]2[C@@H]3[C@H](O)C[C@@H]4C[C@H](O)CC[C@]4(C)[C@H]3C[C@H](O)[C@]12C", "outcome": "inactive"}
{"compound": "COc1cccc(OC)c1O", "outcome": "inactive"}
{"compound": "OCc1ccc(Cl)cc1Cl", "outcome": "inactive"}
{"compound": "COC(=O)C=C(C)CCC=C(C)C", "outcome": "inactive"}
{"compound": "CCOc1ccc(NC(=O)CC(C)O)cc1", "note": "(stereo not given)", "outcome": "inactive"}
{"compound": "O=C(O)c1ccc(O)cc1", "outcome": "inactive"}
{"compound": "CCOC(=O)C(C#N)=C(c1ccccc1)c1ccccc1", "AC50": "149 µM (active)"}
{"compound": "OCCc1ccccc1", "outcome": "inactive"}
{"compound": "CCCC(=O)OCCc1ccccc1", "outcome": "inactive"}
{"compound": "NC1CCCCC1N", "note": "(stereo not given)", "outcome": "inactive"}
{"compound": "C=COCCOCCOC=C", "outcome": "inactive"}
{"compound": "OCC(O)c1ccccc1", "note": "(stereo not given)", "outcome": "inactive"}
{"compound": "COc1ccccc1[N+](=O)[O-]", "outcome": "inactive"}
{"compound": "CCCC(=O)OC(C)(C)Cc1ccccc1", "outcome": "inactive"}
{"compound": "CC(CN=Cc1ccccc1O)N=Cc1ccccc1O", "note": "(stereo not given)", "outcome": "inactive"}
{"compound": "CCC1CCCCC1", "outcome": "inactive"}
{"compound": "C=CCN(CC=C)CC=C", "outcome": "inactive"}
{"compound": "O=C(Nc1ccc2c(O)c(N=Nc3ccc(N=Nc4ccc(S(=O)(=O)O)cc4)cc3)c(S(=O)(=O)O)cc2c1)c1ccccc1", "outcome": "inactive"}
{"compound": "Brc1ccc(Br)c(Br)c1", "outcome": "inactive"}
{"compound": "C#CC(C)(O)CC(C)C", "note": "(stereo not given)", "outcome": "inactive"}
{"compound": "CC=Cc1ccc(OC)c(OC)c1", "outcome": "inactive"}
{"compound": "CN(C)c1ccncc1", "outcome": "inactive"}
{"compound": "CCN(CC)C(=O)N(CC)CC", "outcome": "inactive"}
{"compound": "CC(=O)NCCO", "outcome": "inactive"}
{"compound": "CCCCCCCC/C=C\\CCCCCCCC(=O)OCC", "outcome": "inactive"}
{"compound": "CCN(CCC#N)c1ccc(N=Nc2ccc([N+](=O)[O-])cc2)cc1", "outcome": "inactive"}
{"compound": "CC(C)C[C@H](NC(=O)OCC1c2ccccc2-c2ccccc21)C(=O)O", "outcome": "inactive"}
{"compound": "Oc1ccc2cc(SSc3ccc4cc(O)ccc4c3)ccc2c1", "AC50": "78.1 µM (active)"}
